# VACV Venus inh = inhibitors of vaccinia virus (Venus reporter); Vaccinia virus Venus reporter expression, fluorescence; hit rate 0.46% among 330,000; Potency, µM (highest dose often 36.5 µM), for inactives: at the top dose activity change, negative = inhibition, actives largely listed as inhibitors; calls by dose curve; tested in A549 cells; further: potency means the concentration at half of the fitted maximal effect; nearly all actives have a fitted effect of over 30% in size
# HCMV antiviral = inhibitors of human cytomegalovirus; HFF cells, HCMV-luciferase reporter, 72 h; stronger effect = lower value; activity change, negative = inhibition, % at 57.5 µM; hit rate 4.5% among 410,000; AID 1259415; in the data active means activity change below about -60%; inconclusive means no clear call, values can overlap the other calls; inactive means above about -39%
#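 Inhibition of viral replication was scored as loss of reporter luminescence in HFFs infected with HCMV-luciferase (MOI 1 PFU/cell) for 72 h; compounds tested at 2 doses, normalized to buffer and Salinomycin controls.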
# Lassa entry inh = inhibitors of Lassa virus binding or cell entry; Lassa virus pseudotype entry inhibition, cell reporter; Potency, µM (doses to about 37.9 µM), for the others: top-dose activity change, negative = inhibition, usual class: inhibitors; hit rate 1.2% among 300,000; AID 540256; calls by dose curve; tested in HEK293 cells; further: potency means the concentration at half of the fitted maximal effect; nearly all actives have a fitted effect of over 50% in size
# Vaccinia mCherry = inhibitors of vaccinia virus infection (mCherry reporter signal). Vaccinia virus mCherry reporter infection, fluorescence. Potency, µM (titrated, usually from 36.5 µM), for the others: at the top dose activity change, negative = inhibition, hits mostly inhibitors. hit rate 0.63% among 310,000; calls by dose curve; tested in A549 cells; further: potency means the concentration at half of the fitted maximal effect; nearly all actives have a fitted effect of over 35% in size
# Marburg entry inh = blocks Marburg virus binding to or entry into cells. Marburg virus pseudotyped entry inhibition, cell reporter. Potency, µM (titrated, usually from 37.8 µM), inactives show top-dose activity change, negative = inhibition, hits mostly inhibitors. hit rate 1.8% among 300,000; calls by dose curve; tested in HEK293 cells; further: potency means the concentration at half of the fitted maximal effect
# HCV inh = HCV inhibition; Potency, µM (highest dose often 41.8 µM), without a hit: at the top dose activity change, negative = inhibition, most hits filed as inhibitors; Huh7.5.1 HCVcc-Cre infection, luciferase reporter, 44 h; hit rate 3.4% among 340,000; active means well fitted inhibition curve with a large enough effect; inconclusive means small, poorly fitted or top-dose-only effect, or another doubt; inactive means no such curve, though single readings can be large or run the other way; further: potency means the concentration at half of the fitted maximal effect
#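 HCVcc-Cre virus at an moi near 0.5 was added right after compound to cells cultured 4 h from seeding (1,000 cells/well). Luciferase activity was determined 44 h later, 15 min after substrate addition at RT.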
# An asterisk follows results filed as active; i = inactive; ? = inconclusive; · = no result given; ! = not active in a repeat; [ ] = dose if it differs, or a comment. A selection: hits, their analogues and other compounds. The true share with any hit is near 7.8%. On the % scale 0 is the no-effect control and ±100 the full control effect.
SMILES,VACV Venus inh,HCMV antiviral,Lassa entry inh,Vaccinia mCherry,Marburg entry inh,HCV inh
CCOc1ccc(Cn2nnc3c(=O)[nH]c(C4CCN(C(=O)c5ccccc5)CC4)nc32)cc1,-7%,0,-11%[46.1 µM],12%,10%[46.1 µM],·
CCN(CC)S(=O)(=O)c1ccc(Cl)c(C(=O)Nc2nnc(C)s2)c1,·,1,?,·,-5%,22µM*
CCOc1ccc2[nH]c(C(=O)N/N=C/c3ccc(OC)cc3)cc2c1,?,-35,?,?,?,?
CCCCCCCn1c(=O)c(C(=O)OC)c(N)c2ccccc21,-11%[7.34 µM],-89*,?,-6%[7.34 µM],?,?
CC1=Nc2ccccc2N=C(NC(=O)CSC(=S)N2CCCCC2)C1c1ccccc1 (stereo unspecified),-15%,10,-5%[46.1 µM],-21%,10µM*,?
CC(=O)Nc1ccc(C2C(=O)c3ccccc3C2=O)cc1,-4%,140,-11%,-8%,1%,?
O=C(Cn1ncc(Cl)c(Cl)c1=O)N1CCOCC1,?,-99*,?,?,?,?
CCc1ccc(S(=O)(=O)NCc2cccs2)cc1,-11%,-66*,5%,i,-7%,5%
CCC(=O)Nc1ccc(NC(=O)c2oc3ccccc3c2C)cc1,·,1,·,·,·,-17%
CC1(C)C(=O)Nc2ccccc2N1C(=O)Cn1ncc(Cl)c(Cl)c1=O,·,12,·,·,·,?
Cc1c(CNC2CCCCCC2)c(C(=O)O)c(C)n1Cc1cccc(Cl)c1,-18%,?,1%[46.1 µM],-13%,30%[46.1 µM],·
Cc1nn(CC(=O)N2c3ccccc3NC(=O)C2(C)C)c(C)c1[N+](=O)[O-],-18%,-82*,·,-6%,·,9%
Cc1cc(C)c2nc(N3CCC(C(=O)NCC4CCCO4)CC3)sc2c1 (stereo unspecified),-1%[7.34 µM],51,·,-5%[7.34 µM],·,?
CCCCCCCCCC1(CC(=O)OCC)SCCN1C(N)=O (stereo unspecified),?,?,·,-12%,·,·
O=C(Cn1ncc(Cl)c(Cl)c1=O)N1CCc2ccccc21,?,-95*,?,?,?,?
Cc1cc2oc(=O)cc(-c3cc4ccccc4o3)c2cc1OC(=O)N(C)C,-3%,-16,-23%[46.1 µM],-10%,3%[46.1 µM],5µM*
O=S(=O)(c1cccnc1)N1CCN(c2nc(-c3cccs3)nc3ccccc23)CC1,-18%,·,·,-26%,·,·
COc1ccccc1-c1cc2c(c(OC)c1)OCCN(C(=O)Cn1nc(-c3ccccc3)c3ccccc3c1=O)C2,-5%,·,·,i,·,·
COc1ccc(C(=O)OCC(=O)NC2CCCC2)cc1OC,-11%,-10,13%[46.1 µM],i,-19%[46.1 µM],5%
CN1CCN(c2ccc(C(F)(F)F)cc2NC(=O)c2ccco2)CC1,-14%,50,1%[46.1 µM],-20%,10µM*,-17%
Cn1c(N)c(C(=O)Nc2cccc(Cl)c2)c(=O)n(C)c1=O,-15%,156,24%,-14%,?,?
CCOc1ccc(Nc2nc(N)c(C(=O)c3ccccc3Cl)s2)cc1,-22%[7.34 µM],-90*,?,-25%[7.34 µM],·,·
Cc1ccsc1C(=O)C1CCCN(Cc2cccn2-c2ccccn2)C1 (stereo unspecified),-27%,-66*,?,-15%,5.6µM*,-23%
CC1CCN(S(=O)(=O)c2ccc3c(c2)c(=O)c(C(=O)NCCc2ccccc2)cn3C)CC1,-4%,32,19%[46.1 µM],-10%,-1%[46.1 µM],·
O=S(=O)(CCN1CCOCC1)c1ccc(Oc2ccc(S(=O)(=O)CCN3CCOCC3)cc2)cc1,2.2µM*,-65*,-1%,?,?,3.5µM*
SMILES,VACV Venus inh,HCMV antiviral,Lassa entry inh,Vaccinia mCherry,Marburg entry inh,HCV inh
NC(=O)CC[C@H](NC(=O)c1ccc(F)cc1)C(=O)N1CCN(Cc2ccc3c(c2)OCO3)CC1,-7%,-70*,-12%,-19%,9%,4%
CCC(=O)N1CCN(c2ccc(NC(=O)c3cc4ccccc4o3)cc2Cl)CC1,11µM*,-104*,?,?,11µM*,11µM*
COc1ccc(CNc2nc3ccccc3n2Cc2ccc(Cl)cc2)cc1OC,-23%,-33,?,-28%,11µM*,?
c1ccc2nc3c(cc2c1)CCCC3,7%,·,·,i,·,·
CCNC(=O)C1(C)CCN(C(=O)c2cccnc2SC)C1 (stereo unspecified),5%,3,·,2%,·,·
COc1ccc(C(=O)C2CCCN(Cc3cccn3-c3ccccn3)C2)c(OC)c1 (stereo unspecified),-13%,-67*,?,?,?,?
COc1ccccc1NC(=O)C(=O)NCCC1CCCCN1S(=O)(=O)c1cccs1 (stereo unspecified),-19%,3,-13%,i,?,?
CCOC(=O)[C@]12Cc3cc4ccccc4cc3[C@H]1N(Cc1ccccc1)C(=O)c1ccccc12,?,-97*,·,?,·,·
CCN(Cc1ccccc1)S(=O)(=O)c1ccc(C(=O)N2CCN(c3nc4ccccc4s3)CC2)cc1,-23%,-66*,0%,-22%,?,10µM*
Clc1ccc(C2=NNC(=NCc3ccccc3)SC2)cc1,-15%,-79*,20%,?,?,-26%
CCOc1ccc2c(c1)C(=O)C(=O)N2CC1COc2ccccc2O1 (stereo unspecified),·,-65*,·,·,·,-30%
CN1C[C@@H]2C[C@@H](c3cccn3-c3nccs3)N3CCC[C@@]23C1=O,-13%,?,?,-4%,-19%[46.1 µM],16%
N#CC1c2ccccc2-n2nncc2CN1Cc1cc(Cl)cc(Cl)c1 (stereo unspecified),0%,-100*,·,-13%,·,5.6µM*
CC(=O)c1ccc(NC(=O)CSc2nc(C3CC3)nc3ccccc23)cc1,-21%,26,?,?,?,-23%
Cc1ccc(NC(=O)C23CCC(C)(C(=O)[C@H]2Br)C3(C)C)cc1 (stereo partly specified),·,-62*,·,·,·,6%
COc1ccc(/C=N/NC(=O)c2nc(-c3ccccc3)n(-c3ccccc3)n2)c(O)c1,?,?,?,3.2µM*,?,?
CN(CC(=O)Nc1ccc(Cl)cc1)c1ccc(S(=O)(=O)N2CCCCC2)cc1[N+](=O)[O-],?,-68*,?,-15%,?,13µM*
CCOC(=O)c1cccc(NC(=O)CCn2c(=O)oc3ccccc32)c1,3%,?,?,-14%,?,-27%
Cc1ccc(CNC(=O)c2ccc3c(=O)n(-c4ccccc4)c(=O)[nH]c3c2)cc1,9%,3,-11%[46.1 µM],2%,15%[46.1 µM],·
Nc1c(-c2ccccc2)cnn1-c1cccc(C(F)(F)F)c1,-27%,-106*,18%,·,13%,13%
CC1(C)CC2CC(C)(CN2S(=O)(=O)c2ccc(C(=O)Nc3ccc(S(=O)(=O)N4CCOCC4)cc3)cc2)C1 (stereo unspecified),-15%,-90*,3.5µM*,i,2.8µM*,?
COCCN1C(=NCCc2cccnc2)NC(c2ccccc2)C(C(=O)OC)=C1C (stereo unspecified),·,·,-21%[14.3 µM],·,54%[14.2 µM],·
COc1ccc(O)c(/C=N/n2c(-c3ccco3)csc2=Nc2cccnc2)c1,-15%,40,?,-27%,-2%,-1%
CCOc1ccc2nc(N(CCN(CC)CC)C(=O)/C=C/c3cccs3)sc2c1,-25%,?,-24%[46.1 µM],?,?,?
C=CCc1c(C)nc2c(OC)cccc2c1Cl,-14%,-83*,6%,-8%,1%,?
